Test results from PubChem BioAssay AID1645853 (Buhrlage Lab, Dana-Farber Cancer Institute and Novartis …, 2021).
Hit rate of the full screen: of about 47,000 compounds, about 2,000 (4.3%) were called active. No stated cut-off is given here; in the data, active means inhibition above about 30%; inactive means the rest. The full list was thinned out, with actives kept by preference.

biological target: Ubiquitin carboxyl-terminal hydrolase 8 (Homo sapiens) (UniProt P40818); test: blocks human USP8 ubiquitin-rhodamine cleavage (AID 1645853); conditions: purified USP8, Ub-rhodamine cleavage fluorescence, 30 min; at 20 µM; hits give high values
Sequence (P40818 whole entry, looked up): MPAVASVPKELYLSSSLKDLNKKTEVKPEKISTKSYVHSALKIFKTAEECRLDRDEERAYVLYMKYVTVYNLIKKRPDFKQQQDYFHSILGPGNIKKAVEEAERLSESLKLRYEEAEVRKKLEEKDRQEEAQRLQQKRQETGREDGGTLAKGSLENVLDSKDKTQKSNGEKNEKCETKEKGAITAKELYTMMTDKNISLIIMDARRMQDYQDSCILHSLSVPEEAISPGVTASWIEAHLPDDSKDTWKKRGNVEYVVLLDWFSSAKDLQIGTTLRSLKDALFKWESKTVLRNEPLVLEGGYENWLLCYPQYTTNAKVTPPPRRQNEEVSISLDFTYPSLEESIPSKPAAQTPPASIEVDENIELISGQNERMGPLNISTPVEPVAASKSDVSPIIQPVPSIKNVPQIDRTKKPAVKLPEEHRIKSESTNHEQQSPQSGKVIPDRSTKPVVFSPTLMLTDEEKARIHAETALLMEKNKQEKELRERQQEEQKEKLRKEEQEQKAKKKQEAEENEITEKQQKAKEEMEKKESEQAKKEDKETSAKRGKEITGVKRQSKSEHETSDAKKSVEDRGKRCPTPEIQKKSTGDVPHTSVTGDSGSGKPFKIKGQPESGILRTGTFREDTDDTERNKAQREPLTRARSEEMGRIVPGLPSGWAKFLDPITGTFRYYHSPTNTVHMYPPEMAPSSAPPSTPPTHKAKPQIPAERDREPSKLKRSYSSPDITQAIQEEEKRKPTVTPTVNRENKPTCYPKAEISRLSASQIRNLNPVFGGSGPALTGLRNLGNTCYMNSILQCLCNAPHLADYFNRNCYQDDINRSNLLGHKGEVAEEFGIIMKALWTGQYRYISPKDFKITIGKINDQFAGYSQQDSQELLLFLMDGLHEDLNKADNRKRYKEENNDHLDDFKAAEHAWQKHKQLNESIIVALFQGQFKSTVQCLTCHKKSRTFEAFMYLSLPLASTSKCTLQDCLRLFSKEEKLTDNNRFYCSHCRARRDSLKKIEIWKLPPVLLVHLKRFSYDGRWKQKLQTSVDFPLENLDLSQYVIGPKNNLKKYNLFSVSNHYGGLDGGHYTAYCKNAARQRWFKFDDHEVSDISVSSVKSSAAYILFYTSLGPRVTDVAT

| SMILES | inhibition |
| --- | --- |
| CC1CCN(S(=O)(=O)CC(F)(F)F)Cc2nc3ccccc3n21 (centres undefined) | -0.0013% (inactive) |
| Cc1ccc(NCc2cc3c(C)nn(-c4ccccc4)c3[nH]c2=O)cc1C | 76.5% (active) |
| N#Cc1cccc(CSc2ncnc(N)n2)c1 | 18.1% (inactive) |
| Cc1nc(-c2ccc(C(=O)NCc3ccc4c(c3)OCO4)cc2)cs1 | 7.04% (inactive) |
| COCCN1CC[C@@H]2Oc3ccccc3S(=O)(=O)N(Cc3cccnc3)[C@H]2CC1 | -50.1% (inactive) |
| CC1=C(C(=O)Nc2ccccc2)C(c2ccc(OCc3c(Cl)cccc3Cl)cc2)n2ncnc2N1 (centres undefined) | -1.68% (inactive) |
| Cc1noc(-c2cccn(Cc3cc(F)ccc3F)c2=O)n1 | 2.57% (inactive) |
| O=C(NC1CC2(CCOCC2)Oc2ccccc21)c1[nH]ncc1Cl (centres undefined) | 3.95% (inactive) |
| COc1cccc(CN2C(=O)c3ccccc3C2C(=O)NCc2ccccc2OC)c1 (centres undefined) | 34.7% (active) |
| Cc1c(C)n(-c2cccnc2)c2ncn3nc(-c4ccccn4)nc3c12 | -3.69% (inactive) |
| O=C(Cc1ccccc1)Nc1ccc(-c2nc3cnccc3o2)c(O)c1 | 74.3% (active) |
| COc1cccc(NC(=O)CN2CCN(c3nc4ccc([N+](=O)[O-])cc4s3)CC2)c1 | -52.2% (inactive) |
| Cc1oc(CNC(=O)Cc2ccc(Cl)cc2)nc1C(=O)N1CCC(C)CC1 | 0.0949% (inactive) |
| CC(C)(C)c1nn(-c2ccccc2)c2[nH]c(=O)c(CNCCc3ccccc3)cc12 | 85% (active) |
| c1ccc(-c2ccc(NCc3ccc4c(c3)OCO4)nn2)cc1 | 92% (active) |
| Cn1cccc1/C(C#N)=C\c1ccc2c(c1)OCO2 | 76.2% (active) |
| CCS(=O)(=O)N1CC(=O)N(c2cccc(OC)c2)C(C)(C(=O)NCc2ccccc2)C1 (centres undefined) | -0.355% (inactive) |
| COc1ccc(C(=O)N2CCc3cc4ccccc4nc32)cc1OC | -4.03% (inactive) |
| O=C(Nc1ccc(Cl)cc1F)c1cc(-c2ccccn2)n[nH]1 | 19.3% (inactive) |
| O=C(c1cnccn1)N1CC(C(=O)N2CCCC2)C1 | 0.517% (inactive) |
| O=C(COc1ccccc1)Nc1cnc(-c2cccc(Cl)c2)nc1 | 60.7% (active) |
| COc1ccc(OCC(=O)Nc2noc(-c3ccccc3)n2)cc1 | 15.1% (inactive) |
| Cc1nc(-c2ccc(C)c(S(=O)(=O)NCC(=O)Nc3cccc(Cl)c3)c2)no1 | 7.8% (inactive) |

| SMILES | inhibition |
| --- | --- |
| COc1ccc2c(c1)c(N1CCCC1=O)c(C(=O)NCc1ccccn1)n2C | -0.85% (inactive) |
| C[C@H](NC(=O)c1ccc2c(c1)OCO2)c1nc2cc(-c3ccc(F)cc3)ncn2n1 | 18% (inactive) |
| Cc1ccc2cc(CNc3ccccc3)c(=O)n(CC(=O)Nc3ccccc3C)c2c1 | 92.8% (active) |
| Cc1nc(-c2cccc(NC(=O)C3CCN(c4ccccc4)C3=O)c2)no1 (centres undefined) | 27.7% (inactive) |
| COC(=O)c1cc2sc(Cl)cc2n1Cc1cc(=O)n2ccccc2n1 | -9.48% (inactive) |
| CC(C)Nc1ncnc2c1c(C(=O)N1CCCC1)c1ccccn12 | 55.5% (active) |
| O=C(c1ccc(N2CCCC2)nn1)N1CCN(c2ccccn2)CC1 | -50.6% (inactive) |
| Cc1noc(C)c1S(=O)(=O)NCc1ccc2c(c1)CCN2C(=O)C(C)C | 21.9% (inactive) |
| Cc1ccc2c(c1)CN(S(C)(=O)=O)CC1(CCN(CC(=O)N3CCCCC3)CC1)O2 | 0.0399% (inactive) |
| Cc1ccc(Cn2nccc2NC(=O)c2cc(-c3ccccc3)on2)cc1 | 14.1% (inactive) |
| O=S(=O)(Nc1ccc2[nH]ncc2c1)c1ccccc1Cl | 47% (active) |
| Cc1ccnc(SCc2nc(-c3ccc4c(c3)ncn4C)no2)n1 | 2.93% (inactive) |
| COc1cc(C(=O)Nc2ccc(-c3nc4cnccc4o3)cc2)cc(OC)c1OC | -3.3% (inactive) |
| COC(=O)C1CCN(C(=O)CC[C@H]2CNC(=O)[C@@H]3[C@@H](CCN3Cc3ccc(C)cc3)N2C)CC1 | 35.8% (active) |
| Cc1cccc(NC(=O)c2csc(-c3cn(C)c4ncccc34)n2)c1 | 6.69% (inactive) |
| COc1cccc(CNC(=O)c2cc3c(=O)n(C)ccc3n2C)c1 | -1.58% (inactive) |
| O=C(O)c1c2c(nc3ccccc13)/C(=C/c1ccc(F)cc1)CCC2 | 35.2% (active) |
| O=C(O)c1cc(-c2cccc3ccccc23)n[nH]1 | -80.6% (inactive) |
| CC(=O)Nc1ccc(S(=O)(=O)NCc2cn3ccccc3n2)cc1 | -7.51% (inactive) |
| Cc1cc(-c2nnc(SCC(=O)Nc3ccc(Br)c(C)c3)n2N)n[nH]1 | 31% (active) |
| CCCNc1nc(Nc2ccc(OC)cc2)c2cnn(C)c2n1 | -0.418% (inactive) |
| NC(=O)c1ccc(NC(=O)Cc2cc(-c3ccc(Cl)cc3)on2)cc1 | 62.4% (active) |
| O=C(Nc1ccc2cn[nH]c2c1)c1cnn(-c2ccccc2)n1 | 59.1% (active) |

| SMILES | inhibition |
| --- | --- |
| Cc1cc(C)cc(NC(=O)Cn2cnc(-c3nc(C)cs3)c2)c1 | -4.24% (inactive) |
| O=C(c1ccc(Cl)cc1)N1CCSc2cc(Cl)ccc21 | 12% (inactive) |
| O=C(Nc1ccccc1F)NC1CCCN(c2cc(-c3ccncc3)[nH]n2)C1 (centres undefined) | -92% (inactive) |
| O=C(CSc1ccc2nnc(-c3ccccc3)n2n1)N1CCCc2ccccc21 | 29.4% (inactive) |
| Cc1ccc2occ(CC(=O)Nc3sc4c(c3C(=O)NCc3cccnc3)CCCC4)c2c1 | 20.7% (inactive) |
| CC(C)CCNC(=O)C1(C)Cn2c(cc3ccccc32)C(=O)N1Cc1ccccc1F (centres undefined) | 0.22% (inactive) |
| CC(C)Cc1nc2sc3c(NCc4ccco4)ncnc3c2c2c1CCC2 | 16.6% (inactive) |
| COC(=O)c1ccc(C2Oc3ccccc3CN2c2ccccc2Cl)cc1 (centres undefined) | 22% (inactive) |
| COc1cccc(-c2cc(C(=O)N3CCN(c4ccc(N5CCOCC5)nn4)CC3)[nH]n2)c1 | -8.45% (inactive) |
| CCc1cc(=O)n(CC(=O)NCC2CCCO2)c(N)n1 (centres undefined) | 0.518% (inactive) |
| COc1cccc(C2C3=C(CC(C)(C)CC3=O)Nc3ccccc3N2C(=O)Cc2ccccc2)c1 (centres undefined) | 2.23% (inactive) |
| CN(C)c1ccc(S(=O)(=O)NCC(=O)NCC2CCCCC2)cc1[N+](=O)[O-] | -110% (inactive) |
| O=C(Nc1ccc(-c2nc3cnccc3o2)c(O)c1)c1ccc(-c2ccccc2)cc1 | -4.15% (inactive) |
| N=C(N)C1CN(Cc2ccccc2)C(=O)NC1=O (centres undefined) | -100% (inactive) |
| Cc1ccc(Nc2nc(O)c(CC(=O)Nc3ccc(C(C)C)cc3)s2)cc1C | -0.936% (inactive) |
| O=C(C1COc2ccccc2O1)N1CCN(c2nc(C(F)(F)F)nc3ccccc23)CC1 (centres undefined) | 11.8% (inactive) |
| COCCn1cnc2c1c(=O)n(CC(=O)Nc1c(C)cc(C)cc1C)c(=O)n2Cc1ccccc1 | 32.6% (active) |
| CCOC(=O)c1cc2c(ccn2C)n1CC(=O)N1CCc2ccccc2C1 | -42.9% (inactive) |
| N#Cc1ccc(NC(=O)COC(=O)c2ccc3ccccc3n2)cc1 | -17.7% (inactive) |
| COc1cccc(CNC(=O)c2ccc(-c3cncnc3)nc2)c1 | -15.9% (inactive) |
| COc1cc2c(cc1OC)CN(C(=O)c1cc(=O)c3ccccc3o1)CC2 | 3.84% (inactive) |
| CC1CCN(C(=O)c2ncn3c2CN(C)S(=O)(=O)c2ccccc2-3)CC1 | 6.05% (inactive) |
| Cc1ccccc1-c1nc(-c2cn(CC(=O)Nc3ccccc3)cn2)no1 | 64.4% (active) |

| SMILES | inhibition |
| --- | --- |
| CC(C)c1nnc(NC(=O)C2CC(=O)N(CCc3ccc(F)cc3)C2)s1 (centres undefined) | -27.4% (inactive) |
| Cn1cc2nc(SCC(=O)NCc3ccc(Cl)cc3)n(CC3CC3)c(=O)c2n1 | 38.7% (active) |
| O=C(NCc1noc(C2CCCC2)n1)C1CCCCC1 | 19.8% (inactive) |
| CSc1ncnc2c1sc1nc(-c3ccccc3)c3c(c12)CC(C)(C)OC3 | 2.79% (inactive) |
| CC(C)C(=O)N1[C@@H](c2ccccc2)C[C@@H]2NC(=O)CCC[C@H]21 | 1.29% (inactive) |
| CC1(C)CC(=O)c2ccc(OCC(=O)Nc3ccccc3)cc2O1 | 5.38% (inactive) |
| CS(=O)(=O)c1ccc(CN2CCC3(C/C=C/Cc4ccccc4OCC(=O)NC3)CC2)cc1 | -3.81% (inactive) |
| Cc1nn(-c2ccccc2)c2c1C(C(=O)c1ccc(Cl)s1)CC(=O)N2 (centres undefined) | 10.5% (inactive) |
| Cn1c(=O)c(-c2ccc(C(=O)NCc3ccc(F)cc3F)cc2)nc2cccnc21 | 15.4% (inactive) |
| Cc1ccc(C)c(NC(=O)c2cn(C)cc3c(=O)n(-c4ccccc4)nc2-3)c1 | -13.8% (inactive) |
| COc1ccc(NC(=O)CSc2cn(CC(=O)N3CCCC3)c3ccccc23)cc1 | -38.7% (inactive) |
| O=C(COC(=O)CCc1nc2ccccc2c(=O)[nH]1)Nc1ccc(N2CCOCC2)cc1 | 2.83% (inactive) |
| N#Cc1ccc(-c2nc(CS(=O)(=O)c3ccc(Cl)cc3)no2)cc1 | -6.87% (inactive) |
| CN1[C@@H](CCC(=O)NCc2ccc(F)cc2)CNC(=O)[C@@H]2[C@H]1CCN2CC1CC1 | -6.51% (inactive) |
| Cc1nn(-c2ccc(F)cc2)c(C)c1S(=O)(=O)NCc1ccc2c(c1)OCO2 | -20.2% (inactive) |
| O=C(NCC1CC1)[C@H]1C[C@@H]2CN(CC3CC3)C[C@H]1O2 | -27.5% (inactive) |
| CCCN1CCC(N2C[C@@H]3CN(S(=O)(=O)c4ccccc4)C[C@@H]3C2)CC1 | -38.2% (inactive) |
| COCCN1C(=O)Cc2c(C)nc(C3(C)CCCN(c4cc(C)ncn4)C3)nc21 (centres undefined) | 6.73% (inactive) |
| CNC(=O)N1C[C@H]2C[C@H](C(=O)Nc3ccc4c(c3)OCO4)[C@@H](C1)O2 | 37% (active) |
| COc1ccc(C2CC(=O)c3cnc(NCc4ccco4)nc3C2)c(OC)c1 (centres undefined) | -0.335% (inactive) |
